HP1b binding inh: HTS for Inhibitors of HP1-beta Chromodomain Interactions with Methylated Histone Tails | AlphaScreen HP1-beta / biotin-H3K9me3 peptide binding | Potency, µM (highest dose often 114 µM), without a hit: top-dose activity change, negative = inhibition, usual class: inhibitors | hit rate 0.56% among 390,000; further: nearly all actives have a fitted effect of over 70% in size
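AlphaScreen: HP1-beta (50 nM) preformed 30 min with biotin-H3(1-18)K9me3 peptide (50 nM) in PBS pH 7.4, 0.01% Tween-20. Compound added for 30 min at RT, then streptavidin donor/nickel chelate acceptor beads (10 ug/mL) for 30 min.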
PLK1 PBD block: qHTS for Inhibitors of PLK1-PDB (polo-like kinase 1 - polo-box domain): Primary Screen; Serine/threonine-protein kinase PLK1 (Homo sapiens), P53350; Plk1 PBD binding of FITC phosphopeptide, fluorescence polarization; AID 720504, 2013; hit rate 2.8% among 360,000; Potency, µM, without a hit: max response, negative = inhibition, most hits filed as inhibitors; further: series mostly up to about 57 µM; on the % scale 0 is the no-effect control and ±100 the full control effect; nearly all actives have a fitted effect of over 65% in size
Target sequence (P53350 whole entry, looked up, the tested form may be a part): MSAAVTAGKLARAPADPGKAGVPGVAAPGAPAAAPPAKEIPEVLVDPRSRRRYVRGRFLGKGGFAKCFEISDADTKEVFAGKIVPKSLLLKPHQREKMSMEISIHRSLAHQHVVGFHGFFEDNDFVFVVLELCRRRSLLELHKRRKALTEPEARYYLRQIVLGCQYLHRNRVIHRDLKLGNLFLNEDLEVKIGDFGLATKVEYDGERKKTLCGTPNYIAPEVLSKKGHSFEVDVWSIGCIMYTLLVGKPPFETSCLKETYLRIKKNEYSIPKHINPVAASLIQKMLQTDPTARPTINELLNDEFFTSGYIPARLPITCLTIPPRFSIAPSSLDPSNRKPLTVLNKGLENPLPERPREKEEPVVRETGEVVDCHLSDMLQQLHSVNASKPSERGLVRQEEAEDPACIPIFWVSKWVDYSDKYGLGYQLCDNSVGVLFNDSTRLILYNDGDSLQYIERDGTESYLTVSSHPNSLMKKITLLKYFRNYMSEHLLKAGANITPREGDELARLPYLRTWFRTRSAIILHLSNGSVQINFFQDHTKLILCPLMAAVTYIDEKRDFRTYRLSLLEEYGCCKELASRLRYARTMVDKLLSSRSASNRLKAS
G9a block: qHTS Assay for Inhibitors of Histone Lysine Methyltransferase G9a. Histone-lysine N-methyltransferase EHMT2 (Homo sapiens), Q96KQ7. G9a H3K9 monomethylation, AlphaScreen, 2 h. Potency, µM (titrated, usually from 102 µM), for the others: at the highest dose activity, negative = inhibition, actives largely listed as inhibitors. hit rate 8.8% among 350,000. AID 504332, 2011; further: on the % scale 0 is the no-effect control and ±100 the full control effect; nearly all actives have a fitted effect of over 75% in size
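Methyltransferase reactions run at room temperature for 2 h (20 nM enzyme, 500 nM biotin-H3K9 peptide, 20 uM SAM) after a 15 min compound preincubation; product detected by AlphaScreen beads and anti-H3K9me1 antibody.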
BAZ2B block: qHTS Assay for Inhibitors of BAZ2B; AID 504333, 2011; Bromodomain adjacent to zinc finger domain protein 2B (Homo sapiens), Q9UIF8; AlphaScreen BAZ2B-H3K14Ac peptide displacement; hit rate 4.4% among 360,000; Potency, µM (doses to about 114 µM), inactives show at the top dose activity change, negative = inhibition, actives largely listed as inhibitors; further: on the % scale 0 is the no-effect control and ±100 the full control effect; nearly all actives have a fitted effect of over 60% in size
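BAZ2B 50 nM plus b-H3(5-23)K14Ac 50 nM, PBS pH 7.4/0.01% Tween-20, 30 min RT; compound added (max 110 uM), 30 min RT; streptavidin donor/Ni-chelate acceptor beads 10 ug/mL final, 20 min dark; AlphaScreen read.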
JMJD2A Tudor inh: qHTS Assay for Inhibitors of JMJD2A-Tudor Domain. Lysine-specific demethylase 4A (Homo sapiens), O75164. AlphaScreen JMJD2A-Tudor / H3K4me3 peptide binding. Potency, µM (top dose mostly 114 µM), inactives show top-dose activity change, negative = inhibition, most hits filed as inhibitors. hit rate 4.4% among 390,000; further: on the % scale 0 is the no-effect control and ±100 the full control effect; nearly all actives have a fitted effect of over 50% in size
Sfp inh: qHTS Assay for Inhibitors of Bacillus subtilis Sfp phosphopantetheinyl transferase (PPTase) | 4'-phosphopantetheinyl transferase ffp (Bacillus subtilis), Q9F4F7 | Biochemical Sfp PPTase activity, qHTS | Potency, µM, without a hit: largest response in the series, negative = inhibition, most hits filed as inhibitors | hit rate 3.5% among 310,000;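 further: the enzyme is Sfp with the accession as filed and its product quenches rhodamine fluorescence; 0% = enzyme reaction without inhibitor and -100% = no enzyme wells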
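Fluorescence-quenching assay: 15 nM Sfp-PPTase preincubated 15 min at room temperature with compound, then 5 uM rhodamine-CoA and 12.5 uM BHQ-2-labelled YbbR peptide added. Fluorescence (ex 525/em 598 nm) read at start and after 30 min; difference gives rate.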
* marks the source's active call; other numbers are inactive results; u = inconclusive; x = no result shown; ! = a repeat was not active; [ ] = dose if it differs, or a comment. Rows were chosen to be rich in hits. Some 12% of all compounds tested hit in one or more screens of this group. The call rests on the fitted dose curve; in most records, active means well fitted curve in the direction sought with a large enough effect; inconclusive means small, poorly fitted or top-dose-only effect, or another doubt; inactive means no such curve, though single readings can be large; an effect the other way counts as inactive or inconclusive. Potency means the concentration at half of the fitted maximal effect.

SMILES | HP1b binding inh | PLK1 PBD block | G9a block | BAZ2B block | JMJD2A Tudor inh | Sfp inh
CCCn1c(=S)[nH]c2cc(Cl)ccc21 | 3% | 15µM* | u | -5% | -23%[11.4 µM] | 10%
COc1ccc(OC)c(NC(=O)CSc2nnc(Cc3cccn3C)n2-c2ccc(F)cc2)c1 | 1% | -2% | u | 50µM* | -35% | -8%
CC(=O)c1cccc(-n2nnnc2SCC(=O)N2CCCC2)c1 | 28% | -16% | 56µM* | -7% | -19% | 4%
CC(C)N(Cc1ccccc1)C(=O)COC(=O)c1cc(S(=O)(=O)N(C)C)ccc1N1CCCC1 | -9% | -8% | x | x | -27% | x
CCC1CN(C(=O)N2CCC(C(=O)NCc3cccc(OC)c3OC)CC2)c2cc(C)ccc2O1 (configuration not stated) | 53% | -8% | -26%[59 µM] | -25% | -17% | 3%
CCc1ccc(C(O)(CNCc2ccccc2)c2ccccc2)cc1 (configuration not stated) | 66% | -5% | 10% | 18% | 31% | 2%
CC(=O)Nc1cccc(C(=O)/C=C/c2ccc(/C=C/C(=O)c3cccc(NC(C)=O)c3)cc2)c1 | x | x | 1%[59 µM] | 1% | x | 3%
Cc1ccccc1C(=O)NCCNC(=O)c1cnccn1 | 4% | -17% | 8% | 2% | -16% | 17%
NC(=O)c1c(NC(=O)c2cccnc2Cl)sc2c1CCCC2 | 17% | -15% | 18µM* | -5% | -3% | 1%
O=C1CN(c2nc(-c3cccnc3)nc3scc(-c4ccccc4)c23)CCN1 | 36% | 3% | 40µM* | -29% | 1% | -10%
COc1ccc(-c2ccc(C(C)=O)cc2)cc1C1C2C=CCCC2(C)C(=O)N1Cc1ccccc1 (configuration not stated) | -6% | x | x | x | u | 45µM*
CCCn1c(SCC(=O)N2CCCC2=O)nc2ccccc2c1=O | 15% | -11% | -8% | 7% | -9% | x
Cc1ccc(C(=O)OCC(=O)NC2CCCC2)cc1C | 6% | -10% | 7%[2.33 µM] | 14% | -17% | 0%
N[C@H](C(=O)O)[C@H](O)C(=O)O | x | x | 15%[12.7 µM] | x | x | 89µM*!
Cc1cccc(N2CCN(c3nc4ccccc4c4nnc(C)n34)CC2)c1C | 30% | x | -4%[59 µM] | 0% | -13% | x
CC1(C)CC(NC(=O)c2ccc(-c3ccc([N+](=O)[O-])cc3)o2)CC(C)(C)N1 | 16% | -28% | 45µM* | -33% | -32% | -23%
CCCc1nnc(NC(=O)CCC(=O)N2CCC(C)CC2)s1 | 19% | 6% | 11% | 4% | -15% | 2%
CCn1c(SCC(=O)Nc2ccccc2C(=O)OC)nc2c1c(=O)n(C)c(=O)n2C | x | x | 28µM* | 2% | x | 14%
Cc1ccc2nc3c(cc(C(=O)NCc4ccco4)c(=N)n3C(C)C)c(=O)n2c1 | 40% | x | 2%[59 µM] | 1% | -5% | x
c1ccc(CCc2cn(C[C@H]3CC[C@@H]([C@@H]4CC[C@H](Cn5cc(CCc6ccccc6)nn5)O4)O3)nn2)cc1 | 18% | 27µM* | x | 4% | u | -3%
S=c1[nH]nc(-c2ccc(Br)o2)n1Cc1ccccc1 | 2% | -24% | u | -37% | 32µM* | -1%
CCOc1ccc(CNS(=O)(=O)c2ccc(-c3coc(C)n3)cc2)cc1OC | 26%[57 µM] | x | 0%[59 µM] | 1% | -6% | x
NS(=O)(=O)c1cccc(NC(=O)COC(=O)c2cc(-c3ccc(Cl)cc3)nc3ccccc23)c1 | 11% | 0% | 35µM* | -19% | -19% | 30%
CC(Oc1ccccc1)C(=O)N=C1SC2CS(=O)(=O)CC2N1c1ccccc1 (configuration not stated) | 35% | -2% | -5%[59 µM] | -27% | 10% | 17%
COc1ccccc1C(O)c1nccn1C (configuration not stated) | 13% | 1% | u | -7% | -23% | 12%
SMILES | HP1b binding inh | PLK1 PBD block | G9a block | BAZ2B block | JMJD2A Tudor inh | Sfp inh
CCN(CC)S(=O)(=O)c1cccc(-c2cn3cc(C)ccc3n2)c1 | 10% | -3% | u | -28% | -23% | -20%
NC(=O)c1sc2nccc(Nc3ccccc3)c2c1N | -14% | u | u | -7% | u | 40µM*
CN(Cc1ccccc1)c1ccc(C(CC(N)=O)NC(=O)c2ccc(Br)cc2)cc1[N+](=O)[O-] (configuration not stated) | -3% | 6% | u | u | u | -11%
CC[n+]1c(/C=C/Nc2ccccc2)oc2ccccc21 | 65% | 9% | 50µM* | -30% | -6% | -4%
CCCCC(=O)NC(c1cccc([N+](=O)[O-])c1)c1ccc2cccnc2c1O (configuration not stated) | 49% | 2% | x | x | 32µM* | x
O=C(O)c1cccc(N/N=C/c2cccnc2)c1 | 18% | -12% | 28µM* | -13% | -17% | 23%
COc1cc(OC)cc(C(=O)NCC(=O)OCC(=O)c2ccc3c(c2)-c2ccccc2C3)c1 | 45% | 1% | 35µM* | 10% | -11% | -9%
CCOC(=O)c1cccc(NC(=O)CCn2cccc2)c1 | -4% | -14% | 40µM* | u | -34% | 16%
O=c1ccc(C(F)(F)F)cn1Cc1cc(=O)n2cc(Br)ccc2n1 | 17% | -7% | 4.5µM* | 79µM* | -30% | 13%
CCOC(=O)c1c(-c2ccc(C)cc2)csc1NC(=S)NC(=O)c1ccccc1 | 3% | -5% | -12%[59 µM] | -29% | u | 21%
O=C(Nc1nnc(SCc2ccc(F)cc2)s1)c1cccnc1Cl | 30% | -14% | u | -17% | -8% | 26%
O=C1c2ccccc2-c2onc3ccc(Oc4ccccc4)c1c23 | -27% | 26% | 8.9µM* | u | u | 1%
Cc1ccc(-c2nc(=Nc3ccccc3)sn2-c2ccccc2)cc1 | -30%[57 µM] | x | x | x | -24%[57.1 µM] | x
COc1ccc(N=C2NN=C(c3c(C)[nH]c4ccccc34)CS2)cc1 | u | -19% | 8.9µM* | 40µM* | u | 35µM*
O=C(Nc1ccccc1C(F)(F)F)c1ncn[nH]1 | 25% | 4% | x | 14µM* | 7.9µM* | u
Cc1occc1C(=O)n1cnc2ccccc21 | x | x | u | 11% | x | -12%
N#C/C(=N\Nc1cccc([N+](=O)[O-])c1)C(=O)c1ccc(Br)cc1 | u | 30µM* | 45µM* | 40µM* | 40µM* | -6%
CN(C)CCCNC(=S)N(CCN(C)C)Cc1cc2cc3c(cc2[nH]c1=O)OCCO3 | 51% | -23% | u | 8% | -18% | 1%
CC(NC(=O)C1CCN(C(=O)Nc2ccccc2)CC1)c1ccccc1 (configuration not stated) | 23% | 4% | 9% | -8% | -16% | x
Cc1nn(-c2cc(N3CCCCCC3)ccc2[N+](=O)[O-])c(=O)c2ccccc12 | -14% | 1% | -8% | -32%[57.1 µM] | u | 1%

Assay outcomes: PubChem BioAssay, National Center for Advancing Translational Sciences (NCATS)
